Results filed as inconclusive are left out. Where a call stands in place of a potency, no number is given. Calls of active or inactive are those of the source. Calls come from the whole dose curve.

The nature of this experiment: qHTS assay for small molecules that induce genotoxicity in human embryonic kidney cells expressing luciferase-tagged ATAD5 - cell viability (AID 651634). Note: nearly all actives have a fitted effect of over 25% in size. Conditions: HEK293T ATAD5-luc cells viability, CellTiter-Fluor, 15.5 h; series mostly up to 83.3 µM. An excerpt: National Center for Advancing Translational Sciences [NCATS]
NIH Chemical Genomics Center [NCGC]
U.S. Environmental Protection Agency [EPA]
National Institutes of Environmental Health Sciences [NIEHS]
National Toxicology Program [NTP]
U.S. Food and Drug Administration [FDA]
Enhanced Level of Genome Instability Gene 1 (ELG1; human ATAD5) protein levels increase in response to various types of DNA damage. Using a luciferase reporter-gene tagged with ElG1, a cell-based assay [developed by Kyungjae Myung, NHGRI, NIH] was used to measure the induction of ATAD5 in human embryonic kidney cells (HEK293T). So, increase in luciferase activity can be used to identify the compounds that cause genetic stress. In addition to genotoxicity, these cells were also used to test for cytotoxicity by measuring the protease activity within live cells.
Tox21 Assay Protocol Summary:
For cytotoxicity screening, 2,000 cells in 5 uL/well were dispensed into white, solid-bottom 1536-well plates using a Multidrop Combi (Thermo Scientific) dispenser. Following transfer of 23 nL compound or DMSO vehicle by a pin tool, the plates were incubated 15.5 hr at 37C and 5% CO2. 1 ul CellTiter-Fluor reagent (Promega, Madison, WI) was then added to each plate and following 30 min incubation at 37C, fluorescence intensity was quantified on a ViewLux CCD-based plate reader.
In general terms: In qHTS, concentration-response curves come from the screen itself.
As for `COc1ccc(OC)c(NC(=O)CC(C)=O)c1`, the Potency result is “inactive”.

On to `CC(=O)c1ccc(OCC(=O)N2CCCCC2)cc1`, for which the Potency result is “inactive”.

As for `CC(=O)OC(C)c1ccccc1` (stereo not given), the Potency result was “inactive”.

As to `CCNC(=O)/C=C/c1cccc(Br)c1`, the Potency entry was “inactive”.

With `CCCCCCCCCCCCCCCCI`, the Potency result was “inactive”.

With `CC(C)(C)c1ccc(C=O)cc1`, the Potency entry was “inactive”.

Take `NC(=O)NC(=O)Cc1ccccc1`: the Potency entry was “inactive”.

Consider `CC(C)(C)NCCO`, for which the Potency entry was “inactive”.

With `CCC(=O)OCCC(C)CCC=C(C)C` (stereo not given), the Potency result is “inactive”.

Consider `Cc1nc2ccccc2c(=O)o1`, for which the Potency result was “inactive”.

With `CCC(C)(C)C1CCC(=O)CC1`, the Potency entry was “inactive”.

In the case of `CN(C1CCCCC1)S(=O)(=O)c1ccccc1N`, the Potency entry is “inactive”.

In the case of `CCC(O)C(C)(C)C` (stereo not given), the Potency result was “inactive”.

In the case of `NS(=O)(=O)c1ccc(Cl)c(S(N)(=O)=O)c1`, the Potency result is “inactive”.

Regarding `O=S(=O)(O)SSS(=O)(=O)O`, the Potency result was “inactive”.

With `Nc1cc(C(=O)O)ccc1Cl`, the Potency result was “inactive”.

Consider `CCCC(C)CC` (stereo not given), for which the Potency result was “inactive”.

With `CCC(C)N` (stereo not given), the Potency result was “inactive”.

Turning to `C=CCOC(=O)c1ccc(C(=O)OCC=C)c(C(=O)OCC=C)c1`, the Potency entry was “inactive”.

As for `C=COCCOCCOC=C`, the Potency result was “inactive”.

With `CCOC(=O)C(C)(C)C`, the Potency result was “inactive”.

Turning to `NC(=O)C1(N2CCCCC2)CCN(CCCC(=O)c2ccc(F)cc2)CC1`, the Potency entry is “inactive”.

`CCOC(=O)CC(CC(=O)OCC)(OC(C)=O)C(=O)OCC`: the Potency result is “inactive”.

Turning to `CCc1nccnc1C`, the Potency result is “inactive”.

For `CCCCCCCCCCCCOC(C)=O`, the Potency result was “inactive”.

For `FC(F)(F)/C(=N\OCC1OCCO1)c1ccc(Cl)cc1`, the Potency result was “inactive”.

Regarding `CCC(=O)c1ccc(O)cc1`, the Potency entry is “inactive”.

For `Nc1cc(Cl)cc(S(=O)(=O)O)c1O`, the Potency result is “inactive”.

Take `C[CH2][Ge]([Cl])([CH2]C)[CH2]C`: the Potency result was “inactive”.

For the compound `C=CC(C)(O)CC/C=C(\C)CC` (stereo not given), the Potency entry was “inactive”.

Turning to `C1=CCC(c2ccccc2)CC1` (stereo not given), the Potency result is “inactive”.

`CCCO`: the Potency result is “inactive”.

Turning to `Nc1ccnc(=O)[nH]1`, the Potency entry was “inactive”.

As for `CC1CCC(C(C)(C)S)C(=O)C1` (stereo not given), the Potency result is “inactive”.

Take `CC(C)CCO`: the Potency result was “inactive”.

For `Cc1ccccc1N1CCN(CCc2nnc3n2CCCC3)CC1`, the Potency entry was “inactive”.

Take `CCCCCCCCCCC`: the Potency result was “inactive”.

In the case of `CC(C)(c1ccc(Oc2ccc3c(c2)C(=O)OC3=O)cc1)c1ccc(Oc2ccc3c(c2)C(=O)OC3=O)cc1`, the Potency entry was “inactive”.

As for `CC(=O)/C=C/c1ccco1`, the Potency entry is “inactive”.

For the compound `CCN(Cc1cccc(S(=O)(=O)O)c1)c1ccccc1`, the Potency result was “inactive”.

Source of the values: PubChem BioAssay (Tox21).
